Experimental data reported in the supplement of paper PMC7366291.
Where a name gives a salt, the structure may show the parent alone. ± gives the standard deviation of the averaged measurements.

The molecules below were run on Danio rerio Tg(wt1b:EGFP) embryo, pronephros (assay: glomerular width (mean of left and right), fold change vs DMSO control; higher = wider glomerulus). Details: 25 µM; exposure: 24-48 hpf.
In short: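 In HEPES-buffered E3 with 0.003% PTU and 0.5% DMSO, dechorionated Tg(wt1b:EGFP) zebrafish embryos were exposed to 25 μM compound from 24 to 48 hpf at 28.5°C. Pronephroi were then imaged dorsally at 470 nm in 10 z-slices, in 96-well plates filled with agarose. On maximum projections, a Fiji macro turned 16 manually placed reference points into distances and angles, and values more than 2 SD from the feature mean were excluded. Features are fold changes relative to the mean of DMSO-treated embryos from the same day.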
CNc1ncnc2c1ncn2[C@@H]1O[C@H](CO)[C@@H](O)[C@H]1O [N6-methyladenosine] was tested, and the glomerular width was 1.05 ± 0.029. For NS(=O)(=O)c1cc2c(cc1Cl)NC(CC1CCCC1)NS2(=O)=O (stereo unspecified) [Cyclopenthiazide], the glomerular width was 0.935 ± 0.03. For Clc1ccc(CCC(Cn2ccnc2)Sc2c(Cl)cccc2Cl)cc1 (stereo unspecified) [Butoconazole nitrate], the glomerular width was 0.767 ± 0.047. With CN(C)CC/C=C1\c2ccccc2CSc2ccccc21 [Dosulepin hydrochloride] the glomerular width was 0.981 ± 0.048. For CN(C)CCN(Cc1cccs1)c1ccccn1 [Methapyrilene hydrochloride], the glomerular width was 0.99 ± 0.077. COc1ccc(-c2ccc(=N)n(CCCC(=O)O)n2)cc1 [Gabazine bromide] showed a glomerular width of 0.983 ± 0.024. CN(C)CCC=C1c2ccccc2CCc2ccccc21 [Amitryptiline hydrochloride] was tested, and the glomerular width was 0.973 ± 0.14. C=CCSCC1Nc2cc(Cl)c(S(N)(=O)=O)cc2S(=O)(=O)N1 (stereo unspecified) [Althiazide] gave a glomerular width of 0.962 ± 0.12.

These molecules were tested on Danio rerio Tg(wt1b:EGFP) embryo, pronephros (assay: fraction of imaged embryos annotated as normal kidney; higher = less nephrotoxic; extreme values may be limits of the assay). Details: 25 µM; exposure: 24-48 hpf.
In short: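 Dechorionated Tg(wt1b:EGFP) zebrafish embryos were incubated with 25 μM compound in 0.5% DMSO, 5 mM HEPES-buffered E3 and 0.003% PTU from 24 to 48 hpf at 28.5°C. Pronephroi were then imaged by widefield fluorescence, and the fraction of embryos per treatment assigned by hand to the normal-kidney category is given.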
For C[C@]12CC[C@@H]3c4ccc(OS(=O)(=O)O)cc4CC[C@H]3[C@@H]1CCC2=O [Estropipate], the “fraction of imaged embryos annotated as normal kidney” value (shortened to “fraction of imaged embryos annotated”) was 0.75. For O=C(O)CCNC(=O)c1ccc(/N=N/c2ccc(O)c(C(=O)O)c2)cc1 [Balsalazide Sodium], the “fraction of imaged embryos annotated” value was 0.833. With Nc1nc2n[nH]nc2c(=O)[nH]1 [Azaguanine-8] the “fraction of imaged embryos annotated” value was 0.833. For NCCNCCNCCNCCN [Tetraethylenepentamine pentahydrochloride], the “fraction of imaged embryos annotated” value was 0.75. With CCCCOC(=O)c1ccc(O)cc1 [Butylparaben] the “fraction of imaged embryos annotated” value was 0.5. With CC(C)NCC(O)c1cc(O)cc(O)c1 (stereo unspecified) [Metaproterenol sulfate, orciprenaline sulfate] the “fraction of imaged embryos annotated” value was 0.909. CC1CC(OC(=O)c2ccccc2O)CC(C)(C)C1 (stereo unspecified) [Homosalate] was tested, and the “fraction of imaged embryos annotated” value was 0.667. With O=C1O[C@H]([C@@H](O)CO)C(O)=C1O [Ascorbic acid] the “fraction of imaged embryos annotated” value was 0.75. With CCCCOC(=O)c1ccc(N)cc1 [Butamben] the “fraction of imaged embryos annotated” value was 0.917. In the case of Cc1ccnc(NS(=O)(=O)c2ccc(N)cc2)n1 [Sulfamerazine], the “fraction of imaged embryos annotated” value is reported as 0.909. With CN1CCCN=C1/C=C/c1cccc(O)c1 [Oxantel pamoate] the “fraction of imaged embryos annotated” value was 0.917. With NC(=O)c1cnccn1 [Pyrazinamide] the “fraction of imaged embryos annotated” value was 0.667. For CN(C)C(=N)NC(=N)N [Metformin hydrochloride], the “fraction of imaged embryos annotated” value was 0.833. In the case of CCC(=O)[C@@]1(C)[C@H](C)C[C@H]2[C@@H]3CCC4=CC(=O)C=C[C@]4(C)[C@H]3[C@@H](O)C[C@@]21C [Rimexolone], the “fraction of imaged embryos annotated” value is reported as 0.333. In the case of COc1cc(-c2ccc(=O)[nH]n2)ccc1OC(F)F [Zardaverine], the “fraction of imaged embryos annotated” value is reported as 0.583. O=C1[C@H]2CCCC[C@H]2C(=O)N1CCCCN1CCN(c2nsc3ccccc23)CC1 [Perospirone] was tested, and the “fraction of imaged embryos annotated” value was 1. NC[C@H]1O[C@H](O[C@H]2[C@H](O[C@@H]3O[C@H](CO)[C@@H](O)[C@H]3O)[C@@H](O)[C@H](N)C[C@@H]2N)[C@H](N)[C@@H](O)[C@@H]1O [Ribostamycin sulfate salt] was tested, and the “fraction of imaged embryos annotated” value was 0.833. For CN(C)CCN1C(=O)c2ccccc2N(C)c2ccccc21 [Dibenzepine hydrochloride], the “fraction of imaged embryos annotated” value was 0.75. For CCCCC(CC)CN1CN(CC(CC)CCCC)CC(C)(N)C1 (stereo unspecified) [Hexetidine], the “fraction of imaged embryos annotated” value was 0.75. With CCN(CC)CCOC(=O)C1(c2ccc([N+](=O)[O-])cc2)CCCC1 [Nitrocaramiphen hydrochloride] the “fraction of imaged embryos annotated” value was 0.909. CC(C)(C)C(=O)OCOC(=O)[C@@H]1N2C(=O)[C@@H](/N=C/N3CCCCCC3)[C@H]2SC1(C)C [Pivmecillinam hydrochloride] was tested, and the “fraction of imaged embryos annotated” value was 0.75. CO/N=C(\C(=O)N[C@@H]1C(=O)N2C(C(=O)O)=C(COC(C)=O)CS[C@H]12)c1csc(N)n1 [Cefotaxime sodium salt] was tested, and the “fraction of imaged embryos annotated” value was 0.909. In the case of Cc1cc2c(cc1S(N)(=O)=O)S(=O)(=O)CCC2 [Meticrane], the “fraction of imaged embryos annotated” value is reported as 0.917. In the case of COc1cc(C(=O)OCCCN2CCCN(CCCOC(=O)c3cc(OC)c(OC)c(OC)c3)CC2)cc(OC)c1OC [Dilazep dihydrochloride], the “fraction of imaged embryos annotated” value is reported as 0.75. In the case of C=C1c2c(Cl)ccc(O)c2C(=O)C2=C(O)[C@]3(O)C(=O)C(C(N)=O)=C(O)[C@@H](N(C)C)[C@@H]3[C@@H](O)[C@H]12.O=C(O)c1cc(S(=O)(=O)O)ccc1O [Meclocycline sulfosalicylate], the “fraction of imaged embryos annotated” value is reported as 0.917. O=C(O)c1ccccc1OP(=O)(O)O [Fosfosal] was tested, and the “fraction of imaged embryos annotated” value was 0.833. In the case of CCOC(=O)n1ccn(C)c1=S [Carbimazole], the “fraction of imaged embryos annotated” value is reported as 0.667. For CC(C)Nc1cccnc1N1CCN(C(=O)c2cc3cc(NS(C)(=O)=O)ccc3[nH]2)CC1 [Delavirdine], the “fraction of imaged embryos annotated” value was 0.667.
